# Unmarked numbers belong to inactive results.
# Experiments:
# Assay in all cases: log2 ratio of Biotin-Ahx-Ub-VS probe labelling (fragment/DMSO); higher = less target engagement (more negative = stronger competition), active = hit call of the paper (q ≤ 0.05, log2 ratio ≤ -1)
# Conditions in all cases: compound concentration: 200 uM; treatment time: 3 h
# [1] = compound: CC(C)CN(C1CC1)C(=O)CCl
# How it was run: (§1)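 Fragment (200 µM) or vehicle was incubated for 3 h with triplicate HEK293T lysate samples of 495 µg, which were then treated with Biotin-Ahx-Ub-VS at 0.5 µM final for 1 h. Labelled DUBs were enriched on NeutrAvidin, digested with LysC and trypsin, and analysed by diaPASEF LC-MS/MS. Values are average log2 fragment/vehicle ratios from an unpaired t-test on global-median-normalised Spectronaut label-free quantities, using proteins with ≥2 unique peptides.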
# [2] = compound: CC(NC(=O)CCl)c1cccs1
# How it was run: as §1
# [3] = compound: CC1CCCCC1NC(=O)CCl
# How it was run: as §1
# [4] = compound: CC1CCCCN1C(=O)CCl
# How it was run: as §1
# [5] = compound: CC1CN(CC(C)O1)C(=O)CCl
# How it was run: as §1
# [6] = compound: CN(C1CCCCC1)C(=O)CCl
# How it was run: as §1
# [7] = compound: Cc1cc(NC(=O)CCl)no1
# How it was run: as §1
# [8] = compound: Cc1cccc(NC(=O)CCl)c1
# How it was run: as §1
# [9] = compound: Cc1nc(NC(=O)CCl)sc1C
# How it was run: as §1
# [10] = compound: Cc1nnc(NC(=O)CCl)s1
# How it was run: as §1
# [11] = compound: Cl.Cc1ncsc1CNC(=O)CCl
# How it was run: as §1
# [12] = compound: ClCC(=O)N1CCCCCCC1
# How it was run: as §1
# [13] = compound: ClCC(=O)NC1(CCCC1)C#N
# How it was run: as §1
# [14] = compound: ClCC(=O)NCC1CCC1
# How it was run: as §1
# [15] = compound: ClCC(=O)NCC1CCCO1
# How it was run: as §1
# [16] = compound: ClCC(=O)NCc1ccco1
# How it was run: as §1
# [17] = compound: ClCC(=O)Nc1cccc(Cl)c1
# How it was run: as §1
# Sequence of UniProt O00507 (O00507 whole entry): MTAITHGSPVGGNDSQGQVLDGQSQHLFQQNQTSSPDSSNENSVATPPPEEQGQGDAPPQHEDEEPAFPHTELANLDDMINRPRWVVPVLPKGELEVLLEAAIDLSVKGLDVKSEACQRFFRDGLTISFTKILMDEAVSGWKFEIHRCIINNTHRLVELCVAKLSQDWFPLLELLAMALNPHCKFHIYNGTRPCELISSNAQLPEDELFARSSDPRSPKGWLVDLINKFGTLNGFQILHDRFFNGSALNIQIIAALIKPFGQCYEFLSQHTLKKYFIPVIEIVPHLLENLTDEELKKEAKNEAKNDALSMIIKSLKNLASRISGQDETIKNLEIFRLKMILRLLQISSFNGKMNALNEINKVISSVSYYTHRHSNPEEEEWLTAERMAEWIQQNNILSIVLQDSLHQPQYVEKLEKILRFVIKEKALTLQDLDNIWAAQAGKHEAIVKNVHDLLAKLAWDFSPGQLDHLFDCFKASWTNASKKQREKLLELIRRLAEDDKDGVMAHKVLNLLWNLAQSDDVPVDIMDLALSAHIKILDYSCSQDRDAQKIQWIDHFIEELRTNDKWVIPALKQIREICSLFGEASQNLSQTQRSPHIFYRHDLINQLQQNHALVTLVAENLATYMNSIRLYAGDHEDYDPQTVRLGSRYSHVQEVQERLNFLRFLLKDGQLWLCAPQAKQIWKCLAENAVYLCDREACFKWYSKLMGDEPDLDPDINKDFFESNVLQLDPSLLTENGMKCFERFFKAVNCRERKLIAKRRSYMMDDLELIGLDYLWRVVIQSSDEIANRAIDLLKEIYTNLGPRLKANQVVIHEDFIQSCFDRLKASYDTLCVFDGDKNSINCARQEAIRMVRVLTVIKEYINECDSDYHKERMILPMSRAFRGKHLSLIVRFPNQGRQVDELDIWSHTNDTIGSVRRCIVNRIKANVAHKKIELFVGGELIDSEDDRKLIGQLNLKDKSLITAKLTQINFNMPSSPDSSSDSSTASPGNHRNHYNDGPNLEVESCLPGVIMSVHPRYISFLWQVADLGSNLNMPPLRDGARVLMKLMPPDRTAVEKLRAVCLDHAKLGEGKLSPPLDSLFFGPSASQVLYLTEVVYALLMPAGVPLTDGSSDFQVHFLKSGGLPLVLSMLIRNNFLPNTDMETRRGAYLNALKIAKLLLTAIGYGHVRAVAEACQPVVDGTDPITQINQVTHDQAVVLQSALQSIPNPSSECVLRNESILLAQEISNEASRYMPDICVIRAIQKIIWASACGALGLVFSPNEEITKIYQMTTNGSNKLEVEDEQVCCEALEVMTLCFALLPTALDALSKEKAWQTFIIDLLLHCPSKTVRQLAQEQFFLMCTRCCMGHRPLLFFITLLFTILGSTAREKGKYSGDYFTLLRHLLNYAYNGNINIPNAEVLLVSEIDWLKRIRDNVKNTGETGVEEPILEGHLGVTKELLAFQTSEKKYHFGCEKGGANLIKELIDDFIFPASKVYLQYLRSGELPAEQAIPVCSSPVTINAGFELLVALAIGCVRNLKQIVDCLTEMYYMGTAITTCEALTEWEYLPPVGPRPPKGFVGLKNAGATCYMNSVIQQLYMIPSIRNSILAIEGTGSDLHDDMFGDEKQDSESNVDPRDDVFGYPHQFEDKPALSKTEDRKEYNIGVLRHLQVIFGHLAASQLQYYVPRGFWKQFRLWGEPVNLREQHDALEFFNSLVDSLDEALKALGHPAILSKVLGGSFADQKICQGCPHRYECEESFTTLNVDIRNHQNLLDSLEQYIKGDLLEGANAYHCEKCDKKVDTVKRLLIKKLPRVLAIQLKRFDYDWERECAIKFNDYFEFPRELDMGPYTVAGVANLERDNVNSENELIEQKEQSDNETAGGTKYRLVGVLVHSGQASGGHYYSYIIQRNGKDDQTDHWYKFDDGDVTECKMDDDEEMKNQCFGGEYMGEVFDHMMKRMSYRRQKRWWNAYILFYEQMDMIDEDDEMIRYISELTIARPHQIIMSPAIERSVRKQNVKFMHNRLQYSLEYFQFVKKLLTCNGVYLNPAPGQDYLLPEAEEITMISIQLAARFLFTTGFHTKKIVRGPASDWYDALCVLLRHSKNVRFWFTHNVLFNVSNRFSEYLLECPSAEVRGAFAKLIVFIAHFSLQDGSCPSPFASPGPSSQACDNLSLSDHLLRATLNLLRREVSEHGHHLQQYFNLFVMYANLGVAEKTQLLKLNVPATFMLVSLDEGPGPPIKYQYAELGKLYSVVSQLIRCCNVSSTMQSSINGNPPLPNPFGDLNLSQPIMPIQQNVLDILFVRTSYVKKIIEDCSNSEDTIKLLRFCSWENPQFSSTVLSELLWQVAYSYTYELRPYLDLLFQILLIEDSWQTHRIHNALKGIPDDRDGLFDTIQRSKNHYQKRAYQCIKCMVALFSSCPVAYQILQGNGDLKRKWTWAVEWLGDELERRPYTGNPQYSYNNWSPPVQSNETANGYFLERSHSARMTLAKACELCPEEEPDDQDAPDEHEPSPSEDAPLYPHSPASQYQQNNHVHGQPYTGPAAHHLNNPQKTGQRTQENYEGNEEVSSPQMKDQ
# Sequence of UniProt Q96JH7 (Q96JH7 whole entry): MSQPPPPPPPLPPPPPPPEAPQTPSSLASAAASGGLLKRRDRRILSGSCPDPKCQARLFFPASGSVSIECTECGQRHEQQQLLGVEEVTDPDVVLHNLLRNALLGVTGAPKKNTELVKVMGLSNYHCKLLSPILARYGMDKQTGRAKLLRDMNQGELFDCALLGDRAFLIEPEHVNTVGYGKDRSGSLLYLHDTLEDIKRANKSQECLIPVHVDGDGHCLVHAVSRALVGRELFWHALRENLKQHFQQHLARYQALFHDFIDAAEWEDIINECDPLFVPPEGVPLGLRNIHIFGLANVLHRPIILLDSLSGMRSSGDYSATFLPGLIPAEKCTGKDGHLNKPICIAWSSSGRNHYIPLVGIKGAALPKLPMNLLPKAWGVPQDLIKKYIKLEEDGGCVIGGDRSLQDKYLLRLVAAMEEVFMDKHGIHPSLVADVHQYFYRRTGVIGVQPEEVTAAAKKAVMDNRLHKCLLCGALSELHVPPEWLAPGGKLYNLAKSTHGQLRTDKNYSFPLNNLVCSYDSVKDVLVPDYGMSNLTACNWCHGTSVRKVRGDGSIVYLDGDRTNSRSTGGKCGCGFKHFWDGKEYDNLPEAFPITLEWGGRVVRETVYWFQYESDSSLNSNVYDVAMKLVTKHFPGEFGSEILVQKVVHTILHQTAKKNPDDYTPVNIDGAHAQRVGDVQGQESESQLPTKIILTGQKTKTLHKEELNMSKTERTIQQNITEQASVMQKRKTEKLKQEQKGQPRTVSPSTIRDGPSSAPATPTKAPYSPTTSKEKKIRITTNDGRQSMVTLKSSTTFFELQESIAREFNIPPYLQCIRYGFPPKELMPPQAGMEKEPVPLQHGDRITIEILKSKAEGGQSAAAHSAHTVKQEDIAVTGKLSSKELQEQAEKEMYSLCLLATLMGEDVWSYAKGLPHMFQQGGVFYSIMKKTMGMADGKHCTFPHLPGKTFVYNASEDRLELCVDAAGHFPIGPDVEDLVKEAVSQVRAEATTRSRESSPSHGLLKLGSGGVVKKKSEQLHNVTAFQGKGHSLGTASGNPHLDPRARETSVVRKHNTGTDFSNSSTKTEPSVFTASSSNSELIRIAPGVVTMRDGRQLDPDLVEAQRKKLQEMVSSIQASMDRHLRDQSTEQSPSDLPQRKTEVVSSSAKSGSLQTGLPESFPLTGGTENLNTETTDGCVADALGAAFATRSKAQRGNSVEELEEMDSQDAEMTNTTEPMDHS
# Sequence of UniProt O00303 (O00303 whole entry): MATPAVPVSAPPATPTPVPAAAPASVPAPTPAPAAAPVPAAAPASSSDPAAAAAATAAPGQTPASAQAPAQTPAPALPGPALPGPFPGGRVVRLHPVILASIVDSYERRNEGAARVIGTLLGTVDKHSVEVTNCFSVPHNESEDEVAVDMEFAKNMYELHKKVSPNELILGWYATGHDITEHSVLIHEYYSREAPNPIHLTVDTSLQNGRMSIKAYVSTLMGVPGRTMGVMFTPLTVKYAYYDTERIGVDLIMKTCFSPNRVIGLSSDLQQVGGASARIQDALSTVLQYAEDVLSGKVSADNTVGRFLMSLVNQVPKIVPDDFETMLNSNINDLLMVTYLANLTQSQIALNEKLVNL
# Sequence of UniProt P54252 (P54252 whole entry): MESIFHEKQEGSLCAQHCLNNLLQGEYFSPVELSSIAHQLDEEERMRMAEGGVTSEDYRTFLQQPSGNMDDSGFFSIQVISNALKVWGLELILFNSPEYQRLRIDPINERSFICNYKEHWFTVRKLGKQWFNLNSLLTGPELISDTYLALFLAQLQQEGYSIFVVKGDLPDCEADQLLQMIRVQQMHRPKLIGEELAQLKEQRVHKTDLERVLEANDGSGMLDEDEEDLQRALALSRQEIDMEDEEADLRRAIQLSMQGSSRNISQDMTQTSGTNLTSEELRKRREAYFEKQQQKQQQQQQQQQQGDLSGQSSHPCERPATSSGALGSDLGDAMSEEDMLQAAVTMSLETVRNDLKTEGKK
Target,log2 ratio of Biotin-Ahx-Ub-VS probe labelling [1],log2 ratio of Biotin-Ahx-Ub-VS probe labelling [2],log2 ratio of Biotin-Ahx-Ub-VS probe labelling [3],log2 ratio of Biotin-Ahx-Ub-VS probe labelling [4],log2 ratio of Biotin-Ahx-Ub-VS probe labelling [5],log2 ratio of Biotin-Ahx-Ub-VS probe labelling [6],log2 ratio of Biotin-Ahx-Ub-VS probe labelling [7],log2 ratio of Biotin-Ahx-Ub-VS probe labelling [8],log2 ratio of Biotin-Ahx-Ub-VS probe labelling [9],log2 ratio of Biotin-Ahx-Ub-VS probe labelling [10],log2 ratio of Biotin-Ahx-Ub-VS probe labelling [11],log2 ratio of Biotin-Ahx-Ub-VS probe labelling [12],log2 ratio of Biotin-Ahx-Ub-VS probe labelling [13],log2 ratio of Biotin-Ahx-Ub-VS probe labelling [14],log2 ratio of Biotin-Ahx-Ub-VS probe labelling [15],log2 ratio of Biotin-Ahx-Ub-VS probe labelling [16],log2 ratio of Biotin-Ahx-Ub-VS probe labelling [17]
USP5 (UniProt P45974),0.195,0.3,-0.0515,-0.178,0.00747,0.487,-0.18,-0.356,0.0301,-0.648,-0.209,0.18,-0.00567,-0.0477,0.0345,0.0924,-0.784
USP4 (UniProt Q13107),0.153,0.162,-0.162,-0.204,-0.321,-0.349,-0.155,-0.256,0.0368,-0.309,-0.0374,-0.0039,-0.169,0.0544,0.132,-0.0646,-0.558
USP36 (UniProt Q9P275),-0.165,0.124,-0.354,-0.058,-0.116,-0.0255,-0.0892,-0.141,-0.166,-0.233,0.171,-0.19,-0.191,-0.134,-0.189,-0.185,-0.132
UniProt Q9UGI0,0.11,-0.241,-0.605,-1.13 (active),-0.702,-0.423,-0.555,-0.519,-0.47,-0.661,-0.315,0.214,-0.804,-0.704,0.145,-0.705,-1.16 (active)
EIF3F (UniProt O00303),-0.0929,-0.197,-0.16,-0.0889,-0.424,-0.158,-0.0386,-0.0785,0.0404,-0.0892,-0.495,-0.124,-0.132,-0.235,0.0109,0.0785,-0.0247
UniProt O00507,0.374,0.0497,-0.0879,-0.429,-0.148,0.12,0.023,0.0709,0.409,-0.563,-0.51,0.333,0.0321,0.0835,0.383,-0.338,-0.568
VCPIP1 (UniProt Q96JH7),-0.221,-1.63 (active),-0.946,-0.492,-0.305,-0.056,-1.46 (active),-1.21 (active),-0.628,-0.412,-1.34 (active),-0.205,-0.518,-0.707,-0.226,-0.695,-2.08 (active)
ATXN3 (UniProt P54252),-0.0377,0.0273,-0.0841,-0.487,-0.327,-0.303,-0.0822,-0.171,-0.116,-0.268,-0.254,-0.156,-0.305,-0.206,-0.0451,-0.0869,-1.02 (active)
UniProt Q9P2H5,-0.166,-0.204,0.0516,-0.0828,-0.259,-0.335,0.0945,-0.217,-0.0782,-0.183,-0.0813,-0.0714,-0.237,-0.322,-0.138,-0.105,-0.631

# — the supplement of paper PMC11732987, “Enantioselective OTUD7B fragment discovery through chemoproteomics screening and high-throughput optimisation” (Communications Chemistry, 2025)
